This passage reports growth results from PubChem BioAssay (NCI).

Holding throughout (assay): NCI-60 one-dose screen, 48 h (100 = growth as untreated, 0 = no growth, -100 = all killed)
One test deals with NCI-H23 lung. The conditions noted are these: 10 µM unless noted.
The next test has as its system NCI-H226 lung. The conditions noted are these: 10 µM unless noted.
The test system of a further test is NCI-H322M lung. To be noted: 10 µM unless noted.
For another test, the system named is HOP-62 NSCLC. To be noted: 10 µM unless noted.
For the next test, the system named is NCI-H460 lung. The conditions noted are these: 10 µM unless noted.
A further test concerns 786-0 renal. The conditions noted are these: 10 µM unless noted.
For another test, the system named is COLO 205 colon. The conditions noted are these: 10 µM unless noted.
A further test relates to DU-145 prostate. To be noted: 10 µM unless noted.
A further test has as its system K-562 leukemia. To be noted: 10 µM unless noted.
For another test, the system named is MALME-3M melanoma. The conditions noted are these: 10 µM unless noted.
For another test, the system named is MDA-MB-231 breast. The conditions noted are these: 10 µM unless noted.
The subject of another test is RXF 393 renal. To be noted: 10 µM unless noted.
The test system of a further test is SF-268 CNS. The conditions noted are these: 10 µM unless noted.
For the next test, the system named is SF-295 CNS. To be noted: 10 µM unless noted.
A further test has as its system SF-539 CNS. To be noted: 10 µM unless noted.
The test system of a further test is M14 melanoma. To be noted: 10 µM unless noted.
The next test deals with HOP-92 NSCLC. To be noted: 10 µM.
In the next test the test system is NCI-H522 lung. To be noted: 10 µM.
The test system of a further test is A549/ATCC NSCLC. To be noted: 10 µM unless noted.
Another test deals with UACC-257 melanoma. The conditions noted are these: 10 µM unless noted.

The panel holds about 83,000 compounds, 20% with a hit somewhere; the sample as a whole holds those more often.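 Assay: single dose, 48 h. Readout: percent growth (0 = no net growth; negative = cell death). Active: <10.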 Values without a mark were called inactive. Calls of active or inactive are those of the source.

`CC(C)C(=O)c1ccc(Cl)s1`: the growth in the test with NCI-H23 lung is 103%; in the test with NCI-H226 lung, 93.2%; in the test with NCI-H322M lung, 91.5%; in the test on HOP-62 NSCLC, 98.1%; with NCI-H460 lung, 105%; in the test on 786-0 renal, 102%. Further, the growth in the test with COLO 205 colon is 109%; in the test on DU-145 prostate, 106%; in the test on K-562 leukemia it was 91.5%; in the test with MALME-3M melanoma it was 82.8%; in the test with MDA-MB-231 breast, 105%; with RXF 393 renal, 105%. The growth in the test on SF-268 CNS is 102%; with SF-295 CNS it was 99.3%; in the test with SF-539 CNS, 107%; in the test with M14 melanoma it was 101%.

For the compound `CC([C@H]1CCC2C3CCC4C[C@@H](N)CC[C@]4(C)C3CC[C@@]21C)N(C)C` (stereo partly drawn), the growth is 77.1% in the test with NCI-H23 lung; 112% in the test with NCI-H226 lung; 77.3% in the test with NCI-H322M lung; 104% in the test with HOP-62 NSCLC; 53.1% with HOP-92 NSCLC; 102% with NCI-H522 lung. The growth was 86.1% with A549/ATCC NSCLC; 71.7% in the test on 786-0 renal; 6.07% (active) with COLO 205 colon; 88.7% in the test with DU-145 prostate; 21.2% with K-562 leukemia; 5.88% (active) with MALME-3M melanoma. The growth in the test with MDA-MB-231 breast is 58%; in the test with RXF 393 renal, 24.3%; with SF-268 CNS, 37.1%; with SF-295 CNS, 76.6%; in the test on SF-539 CNS, 13.1%; in the test with UACC-257 melanoma it was -7.66% (active). For the same compound, the growth in the test on M14 melanoma is -6.67% (active).

Turning to `O=C(O)c1ccc(-c2nn(-c3ccc(C(=O)O)cc3)cc2CNc2ccc(Br)cc2)cc1`, the growth in the test with NCI-H23 lung is 106%; in the test on NCI-H226 lung it was 115%; with NCI-H322M lung, 100%; in the test on HOP-62 NSCLC, 104%; in the test on HOP-92 NSCLC it was 102%; in the test with NCI-H522 lung, 85.4%. For the same compound, the growth in the test on A549/ATCC NSCLC is 101%; in the test on 786-0 renal it was 102%; in the test with COLO 205 colon, 108%; in the test with DU-145 prostate, 102%; with K-562 leukemia, 102%; in the test with MALME-3M melanoma, 106%. For the same compound, the growth was 115% with MDA-MB-231 breast; 111% with RXF 393 renal; 94.1% in the test with SF-268 CNS; 101% in the test with SF-295 CNS; 101% with SF-539 CNS; 101% in the test with UACC-257 melanoma. The growth in the test with M14 melanoma was 97.6%.

Take `COc1cc(C(=O)Nc2ccc(N(C)C)cc2)cc(OC)c1OC`: the growth with NCI-H23 lung is 95.4%; with NCI-H226 lung, 91%; with NCI-H322M lung, 93.4%; in the test on HOP-62 NSCLC, 94.2%; in the test on NCI-H460 lung, 99.8%; with 786-0 renal it was 96.4%. For the same compound, the growth is 100% in the test with COLO 205 colon; 107% in the test on DU-145 prostate; 42.8% in the test on K-562 leukemia; 80.6% in the test on MALME-3M melanoma; 96.4% with MDA-MB-231 breast; 95.7% with RXF 393 renal. Also, the growth in the test with SF-268 CNS was 99.1%; in the test on SF-295 CNS, 91.7%; with SF-539 CNS it was 96.1%; with M14 melanoma, 89.8%.

Regarding `CCN(CC)C(=O)C1(C)CCCC2(C)c3cc(OC(C)=O)ccc3CCC12` (stereo not drawn), the growth is 84.3% with NCI-H23 lung; 75.8% with NCI-H226 lung; 83.5% with NCI-H322M lung; 94.9% in the test on HOP-62 NSCLC; 90% with NCI-H460 lung; 92% with 786-0 renal. Further, the growth in the test with COLO 205 colon is 92%; in the test on DU-145 prostate, 99.9%; in the test with K-562 leukemia, 58.6%; with MALME-3M melanoma it was 86.4%; in the test with MDA-MB-231 breast, 103%; with RXF 393 renal it was 92%. Also, the growth was 86.5% in the test with SF-268 CNS, 85.1% in the test with SF-295 CNS, 89.2% with SF-539 CNS and 112% in the test on M14 melanoma.

Regarding `COc1ccc(Nc2c3ccccc3nc3ccccc23)cc1`, the growth with NCI-H23 lung was 36.1%; with NCI-H226 lung, 6.97% (active); in the test with NCI-H322M lung, 43.3%; in the test with HOP-62 NSCLC, 33.7%; in the test with NCI-H460 lung, 9.36% (active); in the test on 786-0 renal, 43.6%. In addition, the growth with COLO 205 colon was 20.1%; with DU-145 prostate it was 21.5%; with K-562 leukemia, 12.4%; with MALME-3M melanoma, 42.3%; in the test on MDA-MB-231 breast, 55.3%; with RXF 393 renal it was 28.1%. The growth is 35.9% in the test on SF-268 CNS, 15.9% in the test with SF-295 CNS, 23.3% with SF-539 CNS and 48% in the test with M14 melanoma.

Take `O=C(NC1CCN(Cc2ccccc2)CC1)c1cc(-c2cccnc2)nc2ccc(Cl)cc12`: the growth in the test on NCI-H23 lung is 67.9%; in the test on NCI-H226 lung it was 84%; with NCI-H322M lung it was 91.6%; with HOP-62 NSCLC it was 101%; in the test on HOP-92 NSCLC, 56.5%; in the test on NCI-H522 lung it was 90.4%. Moreover, the growth was 56.3% in the test with A549/ATCC NSCLC; 78.7% in the test with 786-0 renal; -37.3% (active) in the test on COLO 205 colon; 87.5% with DU-145 prostate; 2.45% (active) with K-562 leukemia; 74% in the test with MALME-3M melanoma. Further, the growth in the test on MDA-MB-231 breast was 58.8%; in the test with RXF 393 renal it was 82.1%; with SF-268 CNS, 100%; in the test with SF-295 CNS, 67.6%; with SF-539 CNS, 63.9%; with UACC-257 melanoma it was 83.2%. Besides, in the test with M14 melanoma, the growth is 77.9%.

In the case of `CCCNC(=O)Oc1ccc(/C(=C(/C)Cc2ccc(OC)cc2)c2ccc(OCCN3CCCC3)cc2)cc1`, the growth with NCI-H23 lung was 84.1%; in the test on NCI-H226 lung, 90.7%; with NCI-H322M lung it was 86.5%; with HOP-62 NSCLC it was 76.8%; in the test on HOP-92 NSCLC it was 52.1%; in the test with NCI-H522 lung, 71.8%. In addition, the growth was 71.8% in the test on A549/ATCC NSCLC; 70.7% in the test with 786-0 renal; 10.1% in the test on COLO 205 colon; 90.1% in the test on DU-145 prostate; -11.5% (active) in the test with K-562 leukemia; 28.9% in the test on MALME-3M melanoma. The growth was 57.6% in the test with MDA-MB-231 breast; 70% in the test on RXF 393 renal; 72.4% with SF-268 CNS; 68.7% with SF-295 CNS; 77.8% with SF-539 CNS; 73.5% in the test with UACC-257 melanoma. In addition, the growth in the test with M14 melanoma is -52.9% (active).

Consider `CCCCCN1CCN(C(CC(=O)c2ccccc2)C(=O)c2ccccc2)CC1` (stereo not drawn), for which the growth is 98.8% with NCI-H23 lung; 103% in the test with NCI-H226 lung; 101% in the test on NCI-H322M lung; 101% in the test with HOP-62 NSCLC; 83.4% with HOP-92 NSCLC; 1.49% (active) with NCI-H522 lung. Besides, the growth with A549/ATCC NSCLC was 101%; in the test with 786-0 renal it was 102%; with COLO 205 colon, 55.1%; with DU-145 prostate, 69.1%; with K-562 leukemia it was 11.2%; in the test with MALME-3M melanoma, 50.4%. Further, the growth with RXF 393 renal was 111%; with SF-268 CNS, 91.5%; with SF-295 CNS, 105%; in the test with SF-539 CNS, 110%; in the test on UACC-257 melanoma it was 107%; in the test on M14 melanoma, 97.6%.
